# Where “and” joins values, the source holds several entries; their conditions need not be identical. Equal values may be shown once. Where a structure was tested more than once in an assay, its records may differ in their call. Calls of active or inactive are those of the source. The calls were made as follows: active = hit-call score of the fitted dose curve at least 0.9, where 1 is the maximum; inactive = score below 0.9.
# Experiments:
# [1] = read-out: Urokinase-type plasminogen activator receptor (uPAR), PLAUR (gene 5329); experiment: BSK_4H_uPAR: BioMAP Diversity Plus: 4H Assay for Urokinase-type plasminogen activator receptor (uPAR) Biomarker Activity (AID 2283030); conditions: primary human endothelial cells (HUVEC); actives raise or lower the signal
# Procedure, shortened: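 Primary human umbilical vein endothelial cells were exposed to chemical for 24 h before cell-surface uPAR was quantified by ELISA. Activity was fitted bidirectionally against the DMSO negative control baseline.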
# [2] = read-out: Vascular endothelial growth factor receptor 2 (Homo sapiens) (UniProt P35968); experiment: BSK_4H_VEGFRII: BioMAP Diversity Plus: 4H Assay for Vascular endothelial growth factor receptor 2 (VEGFR2) Biomarker Activity (AID 2283031); conditions: primary human endothelial cells (HUVEC); actives raise or lower the signal;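 as to AC50: cell-surface VEGFR2 protein level quantified by ELISA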
# Procedure, shortened: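 Primary human umbilical vein endothelial cells in the BioMAP 4H system were dosed with test chemical, and 24 h later VEGFRII was measured by ELISA. Activity was fitted bidirectionally against DMSO as negative control and baseline.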
# [3] = read-out: Human Leukocyte Antigen - DR isotype (HLADR), HLA-DRA (gene 3122); experiment: BSK_BE3C_HLADR: BioMAP Diversity Plus: BE3C Assay for Human Leukocyte Antigen - DR isotype (HLADR) Biomarker Activity (AID 2283032); conditions: primary human bronchial epithelial cells; actives raise or lower the signal
# Procedure, shortened: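 Human primary bronchial epithelial cells in the BE3C system were exposed to chemicals for 24 h, after which HLA-DR levels were quantified by ELISA. Activity was fitted bidirectionally, gain or loss of signal, against DMSO as negative control and baseline.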
# [4] = read-out: Vascular cell adhesion molecule 1 (VCAM1), VCAM1 (gene 7412); experiment: BSK_4H_VCAM1: BioMAP Diversity Plus: 4H Assay for Vascular cell adhesion molecule 1 (VCAM1) Biomarker Activity (AID 2283033); conditions: primary human endothelial cells (HUVEC); actives raise or lower the signal;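 as to outcome: cell-surface VCAM-1 protein measured by ELISA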
# Procedure, shortened: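 Primary human umbilical vein endothelial cells were exposed to chemicals for 24 h, after which VCAM-1 was quantified by ELISA. Responses were fitted bidirectionally against DMSO as negative control and activity baseline.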
# [5] = read-out: Interferon-gamma inducible Protein 10 (IP10), CXCL10 (gene 3627); experiment: BSK_BE3C_IP10: BioMAP Diversity Plus: BE3C Assay for Interferon-gamma inducible Protein 10 (IP10) Biomarker Activity (AID 2283034); conditions: primary human bronchial epithelial cells; actives raise or lower the signal
# Procedure, shortened: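 Human primary bronchial epithelial cells were exposed to chemicals for 24 hours, after which IP-10 levels were measured by ELISA. Data were fitted bidirectionally against DMSO, which served as the negative control and activity baseline.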
# [6] = read-out: Monokine induced gamma interferon (MIG), CXCL9 (gene 4283); experiment: BSK_BE3C_MIG: BioMAP Diversity Plus: BE3C Assay for Monokine induced gamma interferon (MIG) Biomarker Activity (AID 2283035); conditions: primary human bronchial epithelial cells; actives raise or lower the signal;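 as to outcome: MIG protein measured by ELISA in BE3C cultures after 24 h of dosing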
# Procedure, shortened: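 ELISA read-out of MIG in human lung bronchial epithelial primary cultures, 24 h post-dosing. Bidirectional curve fit vs DMSO baseline.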
# [7] = read-out: Transforming growth factor beta 1 (TGFb1), TGFB1 (gene 7040); experiment: BSK_BE3C_TGFb1: BioMAP Diversity Plus: BE3C Assay for Transforming growth factor beta 1 (TGFb1) Biomarker Activity (AID 2283036); conditions: primary human bronchial epithelial cells; actives raise or lower the signal
# Procedure, shortened: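 Human primary bronchial epithelial cells (BE3C system) were dosed with chemical and TGF-b1 levels measured by ELISA at 24 h. Activity was fitted bidirectionally relative to DMSO negative control as baseline.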
# [8] = read-out: Plasminogen activator inhibitor-1 (PAI1), SERPINE1 (gene 5054); experiment: BSK_BE3C_PAI1: BioMAP Diversity Plus: BE3C Assay for Plasminogen activator inhibitor-1 (PAI1) Biomarker Activity (AID 2283037); conditions: primary human bronchial epithelial cells; actives raise or lower the signal
# Procedure, shortened: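 Human primary bronchial epithelial cells were exposed to chemical for 24 h, then PAI-1 was quantified by ELISA. Activity was fitted bidirectionally relative to the DMSO negative control baseline.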
# [9] = read-out: urokinase plasminogen activator (uPA), PLAU (gene 5328); experiment: BSK_BE3C_uPA: BioMAP Diversity Plus: BE3C Assay for urokinase plasminogen activator (uPA) Biomarker Activity (AID 2283038); conditions: primary human bronchial epithelial cells; actives raise or lower the signal;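 as to outcome: uPA protein level quantified by ELISA in cell cultures; uPA read one day after compound addition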
# Procedure, shortened: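 Human primary bronchial epithelial cells were exposed to chemical for 24 h, then uPA levels were measured by ELISA. Responses were fitted bidirectionally against DMSO as negative control and baseline. Parallel SRB staining of total protein gauged overt cytotoxicity.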
# [10] = read-out: Urokinase-type plasminogen activator receptor (uPAR), PLAUR (gene 5329); experiment: BSK_BE3C_uPAR: BioMAP Diversity Plus: BE3C Assay for Urokinase-type plasminogen activator receptor (uPAR) Biomarker Activity (AID 2283039); conditions: primary human bronchial epithelial cells; actives raise or lower the signal;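 as to outcome: cells exposed to compound for one day before measurement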
# Procedure, shortened: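 Primary human bronchial epithelial cells were dosed with chemical and harvested 24 h later; uPAR was quantified by ELISA. Activity was fitted bidirectionally against DMSO as negative control and baseline.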
smiles,measurement,setting,value
Nc1ccc(Cl)cc1,outcome,[1],inactive
same,outcome,[2],inactive
same,outcome,[3],inactive
same,outcome,[4],inactive
same,outcome,[5],inactive
same,outcome,[6],inactive
same,outcome,[7],inactive
same,outcome,[8],inactive
same,outcome,[9],inactive
same,outcome,[10],inactive
CC(Cl)CN(C)C (stereo unspecified),outcome,[1],inactive
same,outcome,[2],inactive
same,outcome,[3],inactive
same,outcome,[4],inactive
same,outcome,[5],inactive
same,outcome,[6],inactive
same,outcome,[7],inactive
same,outcome,[8],inactive
same,outcome,[9],inactive
same,outcome,[10],inactive
O=S1(=O)OCC2C(CO1)C1(Cl)C(Cl)=C(Cl)C2(Cl)C1(Cl)Cl (stereo unspecified),AC50,[1],9.1 µM (active)
same,outcome,[2],inactive
same,outcome,[3],inactive
same,AC50,[4],20 µM (active)
same,outcome,[5],inactive
same,outcome,[6],inactive
same,outcome,[7],inactive
same,outcome,[8],inactive
same,outcome,[9],inactive
same,outcome,[10],inactive
C=CC(=O)OCC(F)(F)C(F)F,outcome,[1],inactive
same,outcome,[2],inactive
same,AC50,[3],44.9 µM (active)
same,outcome,[3],inactive
same,AC50,[4],38.9 µM (active) and 30 µM (active)
same,outcome,[5],inactive
same,outcome,[6],inactive
same,outcome,[8],inactive
same,outcome,[9],inactive
same,outcome,[10],inactive
O=[N+]([O-])c1ccc(Cl)c(Cl)c1,outcome,[1],inactive
same,outcome,[2],inactive
same,outcome,[3],inactive
same,outcome,[4],inactive
same,outcome,[5],inactive
same,outcome,[6],inactive
same,outcome,[7],inactive
same,outcome,[8],inactive
same,outcome,[9],inactive
N#Cc1c(-c2ccc(Cl)cc2)[nH]c(C(F)(F)F)c1Br,AC50,[1],0.13 µM (active)
same,AC50,[2],0.016 µM (active)
same,AC50,[3],4.08 µM (active)
same,AC50,[4],1.69 µM (active)
same,AC50,[5],4.45 µM (active)
same,AC50,[6],25.4 µM (active)
same,AC50,[7],0.0307 µM (active)
same,outcome,[8],inactive
same,outcome,[9],inactive
same,AC50,[10],0.656 µM (active)
CCOP(=S)(OCC)SCSCC,outcome,[1],inactive
same,outcome,[2],inactive
same,outcome,[3],inactive
same,outcome,[4],inactive
same,outcome,[5],inactive
same,outcome,[6],inactive
same,outcome,[7],inactive
same,outcome,[8],inactive
same,outcome,[10],inactive
COP(N)(=S)OC,outcome,[1],inactive
same,outcome,[2],inactive
same,outcome,[3],inactive
same,outcome,[4],inactive
same,outcome,[5],inactive
same,outcome,[6],inactive
same,outcome,[7],inactive
same,outcome,[8],inactive
same,outcome,[9],inactive
same,outcome,[10],inactive
O=c1ssc(Cl)c1Cl,AC50,[1],7.3 µM (active)
same,outcome,[2],inactive
same,AC50,[3],8.51 µM (active)
same,AC50,[4],3.91 µM (active)
same,AC50,[5],3.38 µM (active)
same,AC50,[6],12.6 µM (active)
same,AC50,[7],14.8 µM (active)
same,AC50,[8],11.7 µM (active)
same,AC50,[9],9.31 µM (active)
same,AC50,[10],12.2 µM (active)
OCC(F)(F)OC(F)(F)C(F)(F)OC(F)(F)C(F)(F)OC(F)(F)F,AC50,[1],50.3 µM (active) and 44.6 µM (active)
same,AC50,[2],42.9 µM (active)
same,outcome,[2],inactive
same,outcome,[3],inactive
same,outcome,[4],inactive
same,outcome,[5],inactive
same,outcome,[6],inactive
same,outcome,[10],inactive
CCCCCCCc1ccc(O)cc1,AC50,[1],38.4 µM (active)
same,outcome,[2],inactive
same,AC50,[3],32.1 µM (active)
same,AC50,[4],35.1 µM (active)
same,AC50,[5],35 µM (active)
same,AC50,[6],37.6 µM (active)
same,AC50,[7],37.3 µM (active)
same,AC50,[8],39.3 µM (active)
same,AC50,[9],39.1 µM (active)
same,AC50,[10],39.3 µM (active)
Nc1cc2c3c(c1)C(c1ccccc1)=N[C@@H](NC(=O)c1cccnc1)C(=O)N3CC2,outcome,[1],inactive
same,outcome,[2],inactive
same,outcome,[3],inactive
same,outcome,[4],inactive
same,outcome,[5],inactive
same,outcome,[6],inactive
same,outcome,[7],inactive
same,outcome,[8],inactive
same,outcome,[9],inactive
same,outcome,[10],inactive
CCN(CC)c1ccccc1,outcome,[1],inactive
same,outcome,[2],inactive
same,outcome,[3],inactive
same,outcome,[4],inactive
same,outcome,[5],inactive
same,outcome,[6],inactive
same,outcome,[7],inactive
same,outcome,[8],inactive
same,outcome,[10],inactive
CCOc1ccc(C(C)(C)COCc2cccc(Oc3ccccc3)c2)cc1,outcome,[1],inactive
same,outcome,[2],inactive
same,outcome,[3],inactive
same,outcome,[4],inactive
same,outcome,[5],inactive
same,outcome,[6],inactive
same,outcome,[7],inactive
same,outcome,[8],inactive
same,outcome,[9],inactive
same,outcome,[10],inactive
ClC1=C(Cl)C2(Cl)C3C(Cl)C(Cl)CC3C1(Cl)C2(Cl)Cl (stereo unspecified),AC50,[1],38 µM (active)
same,AC50,[2],30.3 µM (active)
same,AC50,[3],15.2 µM (active)
same,AC50,[4],27.3 µM (active)
same,AC50,[5],34.9 µM (active)
same,AC50,[6],30.6 µM (active)
same,AC50,[7],9.17 µM (active)
same,AC50,[8],36.1 µM (active)
same,outcome,[9],inactive
same,outcome,[10],inactive
Nc1ccc([N+](=O)[O-])cc1Cl,outcome,[1],inactive
same,outcome,[2],inactive
same,outcome,[3],inactive
same,outcome,[4],inactive
same,outcome,[5],inactive
same,outcome,[6],inactive
same,outcome,[7],inactive
same,outcome,[8],inactive
same,outcome,[10],inactive
O=C(O)C(Cl)Cl,outcome,[1],inactive
same,outcome,[2],inactive
same,outcome,[3],inactive
same,outcome,[4],inactive
same,outcome,[5],inactive
same,outcome,[6],inactive
same,outcome,[7],inactive
same,outcome,[8],inactive
same,outcome,[9],inactive
same,outcome,[10],inactive
Cc1ccc(N)cc1N,outcome,[1],inactive
same,outcome,[2],inactive
same,outcome,[3],inactive
same,outcome,[4],inactive
same,outcome,[5],inactive
same,outcome,[6],inactive
same,outcome,[7],inactive
same,outcome,[8],inactive
same,outcome,[10],inactive
O=C(O)C1C(C(=O)O)C2(Cl)C(Cl)=C(Cl)C1(Cl)C2(Cl)Cl (stereo unspecified),outcome,[1],inactive
same,outcome,[2],inactive
same,outcome,[3],inactive
same,outcome,[4],inactive
same,outcome,[5],inactive
same,outcome,[6],inactive
same,outcome,[7],inactive
same,outcome,[8],inactive
same,outcome,[9],inactive
same,outcome,[10],inactive
CCC(C)(C)c1ccc(O)cc1,outcome,[1],inactive
same,outcome,[2],inactive
same,outcome,[3],inactive
same,outcome,[4],inactive
same,outcome,[5],inactive
same,outcome,[6],inactive
same,outcome,[7],inactive
same,outcome,[8],inactive
same,outcome,[10],inactive
c1ccc(OP(Oc2ccccc2)Oc2ccccc2)cc1,outcome,[1],inactive
same,outcome,[2],inactive
same,outcome,[3],inactive
same,outcome,[4],inactive
same,outcome,[5],inactive
same,outcome,[6],inactive
same,outcome,[7],inactive
same,outcome,[8],inactive
same,outcome,[10],inactive
